Laboratory results from PubChem BioAssay (Tox21).
Inconclusive results are not listed. The source made the active and inactive calls. Unless noted, the call rests on the fitted dose curve; in most records, active means well fitted curve in the direction sought with a large enough effect in the repeat runs; inconclusive means weak or mixed curves; inactive means no such curve, though single readings can be large; an effect the other way counts as inactive or inconclusive.

Experiments:
[1] = qHTS assay to identify aromatase inhibitors - cell viability counter screen (AID 743084);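 further: cells stimulated with testosterone during compound exposure; nearly all actives have a fitted effect of over 55% in size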
[2] = target: Aryl hydrocarbon receptor (Homo sapiens) (UniProt P35869); test: qHTS assay to identify small molecule that activate the aryl hydrocarbon receptor (AhR) signaling pathway (AID 743085); further: nearly all actives have a fitted effect of over 15% in size; further: potency means the concentration at half of the fitted maximal effect;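 on activation: HG2L7.5c1 human HepG2 liver cells with stably integrated DRE-driven firefly reporter; series mostly up to about 70 µM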
Chain of Aryl hydrocarbon receptor (Homo sapiens) (P35869 whole entry, looked up): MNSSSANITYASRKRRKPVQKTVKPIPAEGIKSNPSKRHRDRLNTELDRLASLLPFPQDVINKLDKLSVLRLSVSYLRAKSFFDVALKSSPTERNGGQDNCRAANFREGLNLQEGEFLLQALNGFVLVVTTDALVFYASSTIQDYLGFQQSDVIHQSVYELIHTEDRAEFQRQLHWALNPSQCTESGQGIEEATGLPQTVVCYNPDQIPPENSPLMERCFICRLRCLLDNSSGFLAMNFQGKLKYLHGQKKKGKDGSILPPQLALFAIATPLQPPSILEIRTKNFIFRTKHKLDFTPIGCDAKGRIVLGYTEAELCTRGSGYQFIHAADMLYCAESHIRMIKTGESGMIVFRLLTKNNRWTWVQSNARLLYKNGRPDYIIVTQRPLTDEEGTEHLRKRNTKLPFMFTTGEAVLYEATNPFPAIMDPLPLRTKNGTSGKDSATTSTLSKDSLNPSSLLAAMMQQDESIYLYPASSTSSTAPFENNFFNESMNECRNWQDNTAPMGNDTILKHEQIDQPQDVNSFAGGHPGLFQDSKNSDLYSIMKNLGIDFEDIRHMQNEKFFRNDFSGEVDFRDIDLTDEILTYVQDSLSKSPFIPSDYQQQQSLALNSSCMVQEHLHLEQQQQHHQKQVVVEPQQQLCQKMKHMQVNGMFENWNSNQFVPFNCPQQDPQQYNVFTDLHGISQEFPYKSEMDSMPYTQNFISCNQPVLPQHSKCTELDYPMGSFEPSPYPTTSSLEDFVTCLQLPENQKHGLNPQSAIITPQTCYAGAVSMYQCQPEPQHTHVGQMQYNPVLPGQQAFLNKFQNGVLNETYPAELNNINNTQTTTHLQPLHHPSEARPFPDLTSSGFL
Outline: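 HepG2 cells stably carrying a 20-DRE firefly luciferase reporter (HG2L7.5c1) treated with compound for 24 hr at 37C. Luciferase read by ONE-Glo luminescence, with CellTiter-Fluor viability read first.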

[3] = qHTS assay to identify small molecule that activate the aryl hydrocarbon receptor (AhR) signaling pathway - cell viability counter screen (AID 743086);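 further: HepG2 liver cells carrying the AhR DRE luciferase reporter; series mostly up to about 70 µM; nearly all actives have a fitted effect of over 45% in size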
Outline: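 HepG2-AhR-luc (HG2L7.5c1) cells, 4000/well, treated 24 h at 37 C with compound; viability measured as CellTiter-Fluor fluorescence after 30 min in the same wells as the luciferase read.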

[4] = target: Peroxisome proliferator-activated receptor gamma (Homo sapiens) (UniProt P37231); test: qHTS assay to identify small molecule agonists of the peroxisome proliferator-activated receptor gamma (PPARg) signaling pathway (AID 743094; active means well fitted activation curve with a large enough effect in the signal ratio in the repeat runs, not every such curve was filed as active; the % refers to the signal ratio)
Chain of Peroxisome proliferator-activated receptor gamma (Homo sapiens) (P37231 whole entry, looked up): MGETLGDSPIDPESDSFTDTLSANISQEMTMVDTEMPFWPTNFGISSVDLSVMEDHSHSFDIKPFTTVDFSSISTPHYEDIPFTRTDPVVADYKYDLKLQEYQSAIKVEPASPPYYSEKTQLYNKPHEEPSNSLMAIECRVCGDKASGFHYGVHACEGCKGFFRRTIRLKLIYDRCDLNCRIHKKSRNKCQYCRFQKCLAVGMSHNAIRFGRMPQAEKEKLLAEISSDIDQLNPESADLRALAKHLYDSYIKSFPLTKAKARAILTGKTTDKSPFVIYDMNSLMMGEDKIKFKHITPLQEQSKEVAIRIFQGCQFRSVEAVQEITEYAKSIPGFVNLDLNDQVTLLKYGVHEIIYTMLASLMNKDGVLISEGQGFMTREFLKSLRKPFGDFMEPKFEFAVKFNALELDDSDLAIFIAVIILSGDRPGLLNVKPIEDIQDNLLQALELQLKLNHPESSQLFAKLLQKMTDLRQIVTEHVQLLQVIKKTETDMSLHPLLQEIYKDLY
Outline: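 GeneBLAzer PPARg UAS-bla HEK293H cells carrying a stably integrated beta-lactamase reporter were pre-incubated 5 h at 37C, then exposed to compounds in DMSO for 17 h at 37C; LiveBLAzer B/G FRET substrate was added for 1 h at room temperature and fluorescence read.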

[5] = target: Peroxisome proliferator-activated receptor gamma (Homo sapiens) (UniProt P37231); test: qHTS assay to identify small molecule antagonists of the peroxisome proliferator-activated receptor gamma (PPARg) signaling pathway (AID 743191; calls by dose curve; further: nearly all actives have a fitted effect of over 30% in size; further: potency means the concentration at half of the fitted maximal effect; on ratio activity, negative = inhibition: series mostly up to about 63 µM)
Outline: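 GeneBLAzer PPARg UAS-bla HEK293H cells, 5 h post-plating, exposed to compounds 17 h at 37C. LiveBLAzer B/G FRET substrate added for 1 h at room temperature; beta-lactamase reporter read by fluorescence intensity.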

[6] = qHTS assay to identify small molecule antagonists of the peroxisome proliferator-activated receptor gamma (PPARg) signaling pathway - cell viability counter screen (AID 743194); further: nearly all actives have a fitted effect of over 55% in size
Outline: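 Cytotoxicity counter screen in PPARg-bla HEK293H cells, same wells as reporter assay. Compounds plus 50 nM rosiglitazone (final) for 17 h at 37 C, then viability read by CellTiter-Glo luminescence.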

[7] = qHTS assay for small molecule agonists of the antioxidant response element (ARE) signaling pathway (AID 743202; active means well fitted activation curve with a large enough effect in the signal ratio in the repeat runs, not every such curve was filed as active; the % refers to the signal ratio; further: potency means the concentration at half of the fitted maximal effect)
Outline: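 ARE-bla HepG2 cells (beta-lactamase reporter under the antioxidant response element), plated 5 hours, then exposed to compounds 16 hours at 37 C. LiveBLAzer B/G FRET substrate added for 2 hours at room temperature; fluorescence intensity read.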

[8] = qHTS assay for small molecule agonists of the antioxidant response element (ARE) signaling pathway - cell viability counter screen (AID 743203; calls by dose curve; further: nearly all actives have a fitted effect of over 55% in size)
Outline: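 CellSensor ARE-bla HepG2 cells, 2,000 per well, rested 5 hrs at 37C/5% CO2, then exposed to compound in DMSO for 16 hrs; viability read as CellTiter-Glo luminescence after 30 min at room temperature, in the reporter wells.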

[9] = qHTS assay for small molecule activators of the heat shock response signaling pathway - cell viability counter screen (AID 743209); further: nearly all actives have a fitted effect of over 50% in size
Outline: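 CellSensor HSE-bla HeLa cells, plated overnight at 37 C/5% CO2, were exposed to compounds in DMSO for 5 h at 37 C. Viability was then read in the same wells by CellTiter-Glo luminescence after 30 min at room temperature.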

[10] = qHTS assay to identify small molecule agonists of the peroxisome proliferator-activated receptor delta (PPARd) signaling pathway - cell viability counter screen (AID 743211); further: nearly all actives have a fitted effect of over 55% in size
Outline: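 PPARd-bla HEK293H cells (3000/well) were pre-incubated 5 h at 37 C, then exposed to compound for 17 h at 37 C. After 2 h with LiveBLAzer substrate, CellTiter-Glo was added to the same wells; luminescence read after 30 min at room temperature.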

[11] = target: Peroxisome proliferator-activated receptor delta (Homo sapiens) (UniProt Q03181); test: qHTS assay to identify small molecule agonists of the peroxisome proliferator-activated receptor delta (PPARd) signaling pathway (AID 743212; calls by dose curve)
Chain of Peroxisome proliferator-activated receptor delta (Homo sapiens) (Q03181 whole entry, looked up): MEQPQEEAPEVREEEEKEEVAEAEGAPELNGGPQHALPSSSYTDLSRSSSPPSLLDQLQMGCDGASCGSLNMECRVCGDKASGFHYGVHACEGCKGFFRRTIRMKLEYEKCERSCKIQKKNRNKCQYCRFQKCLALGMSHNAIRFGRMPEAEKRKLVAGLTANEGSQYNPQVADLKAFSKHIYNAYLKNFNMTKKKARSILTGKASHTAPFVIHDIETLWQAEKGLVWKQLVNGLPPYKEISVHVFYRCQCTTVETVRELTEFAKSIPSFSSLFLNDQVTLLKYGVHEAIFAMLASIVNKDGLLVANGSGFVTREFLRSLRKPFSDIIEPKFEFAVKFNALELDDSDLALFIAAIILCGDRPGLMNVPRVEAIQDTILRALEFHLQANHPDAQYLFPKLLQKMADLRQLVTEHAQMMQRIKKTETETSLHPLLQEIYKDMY
Outline: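 GeneBLAzer UAS-bla HEK293H cells carrying a PPARδ construct were exposed to compounds at 37 °C. Beta-lactamase activity was read by FRET fluorescence after 2 h at room temperature with LiveBLAzer B/G substrate.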

[12] = qHTS assay to identify small molecule antagonists of the farnesoid-X-receptor (FXR) signaling pathway - cell viability counter screen (AID 743221; active means well fitted cell-killing curve with a large enough effect in the repeat runs, not every such curve was filed as active; further: nearly all actives have a fitted effect of over 50% in size)
Outline: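 GeneBLAzer FXR-UAS-bla HEK 293T cells, compound plus chenodeoxycholic acid (50 uM final), 16 h at 37 C. CellTiter-Glo added to the same wells after the beta-lactamase read; luminescence read after 30 min at room temperature as viability.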

[13] = qHTS assay for small molecule activators of the heat shock response signaling pathway (AID 743210; active means well fitted activation curve with a large enough effect in the signal ratio in the repeat runs, with a control signal flat, not every such curve was filed as active; the % refers to the signal ratio; further: series mostly up to about 63 µM)
Outline: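 HSE-bla HeLa cells (beta-lactamase reporter under heat shock response elements), plated overnight, then exposed to compounds 5 h at 37 C; LiveBLAzer B/G FRET substrate added, 2.5 h at room temperature, fluorescence intensity read.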

[14] = qHTS assay to identify small molecule antagonists of the peroxisome proliferator-activated receptor delta (PPARd) signaling pathway - cell viability counter screen (AID 743213); further: nearly all actives have a fitted effect of over 50% in size
Outline: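 HEK293H PPARd UAS-bla cells, 5 h pre-incubation, compound + L165041 300 nM final, 17 h 37 C; B/G FRET substrate 2 h RT; then CellTiter-Glo 30 min RT, luminescence.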

[15] = target: Peroxisome proliferator-activated receptor delta (Homo sapiens) (UniProt Q03181); test: qHTS assay to identify small molecule antagonists of the peroxisome proliferator-activated receptor delta (PPARd) signaling pathway (AID 743215; active means well fitted inhibition curve with a large enough effect in the signal ratio in the repeat runs, not every such curve was filed as active; the % refers to the signal ratio;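 further: cells stimulated with agonist L165041 at 300 nM final during compound exposure; series mostly up to about 62 µM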)
Outline: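 PPARd UAS-bla HEK293H cells were pre-incubated 5 h at 37 C, then given test compounds in DMSO plus agonist L165041 (300 nM final). After 17 h at 37 C, beta-lactamase FRET substrate was added; fluorescence read after 2 h at room temperature.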

[16] = qHTS assay to identify small molecule agonists of the farnesoid-X-receptor (FXR) signaling pathway - cell viability counter screen (AID 743218); further: nearly all actives have a fitted effect of over 45% in size
Outline: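 FXR-UAS-bla HEK 293T cells, plated 5 h at 37 C, were exposed to compounds for 16 h at 37 C. CellTiter-Glo was then added to the same wells as the bla readout; luminescence read after 30 min at room temperature.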

[17] = target: Bile acid receptor (Homo sapiens) (UniProt Q96RI1); test: qHTS assay to identify small molecule antagonists of the farnesoid-X-receptor (FXR) signaling pathway (AID 743217; active means well fitted inhibition curve with a large enough effect in the signal ratio in the repeat runs, not every such curve was filed as active; the % refers to the signal ratio)
Chain of Bile acid receptor (Homo sapiens) (Q96RI1 whole entry, looked up): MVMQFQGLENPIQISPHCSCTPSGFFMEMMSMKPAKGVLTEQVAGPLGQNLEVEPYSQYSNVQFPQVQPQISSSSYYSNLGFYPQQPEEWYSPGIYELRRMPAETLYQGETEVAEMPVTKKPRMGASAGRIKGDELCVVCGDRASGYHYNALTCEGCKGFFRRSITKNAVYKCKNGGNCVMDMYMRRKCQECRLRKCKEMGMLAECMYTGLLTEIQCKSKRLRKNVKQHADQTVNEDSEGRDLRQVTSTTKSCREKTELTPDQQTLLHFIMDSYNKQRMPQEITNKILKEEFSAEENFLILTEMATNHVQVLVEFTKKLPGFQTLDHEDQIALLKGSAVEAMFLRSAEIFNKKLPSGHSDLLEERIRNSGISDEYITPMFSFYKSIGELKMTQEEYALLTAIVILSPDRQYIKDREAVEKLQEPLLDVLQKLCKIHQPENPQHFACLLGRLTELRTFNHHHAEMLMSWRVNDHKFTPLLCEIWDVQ
Outline: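 FXR-UAS-bla HEK 293T cells pre-incubated 5 h at 37 °C, then exposed to compounds with chenodeoxycholic acid (50 uM final) for 16 h at 37 °C. Beta-lactamase reporter read by LiveBLAzer B/G FRET substrate fluorescence after 2 h at room temperature.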

[18] = target: Bile acid receptor (Homo sapiens) (UniProt Q96RI1); test: qHTS assay to identify small molecule agonists of the farnesoid-X-receptor (FXR) signaling pathway (AID 743220; active means well fitted activation curve with a large enough effect in the signal ratio in the repeat runs, not every such curve was filed as active; the % refers to the signal ratio)
Outline: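 Beta-lactamase reporter under UAS control in GeneBLAzer FXR HEK 293T cells (5000/well) measured with LiveBLAzer FRET substrate after 2 h at room temperature. Compound exposure lasted 16 h at 37C.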

[19] = target: Vitamin D3 receptor (Homo sapiens) (UniProt P11473); test: qHTS assay to identify small molecule agonists of the vitamin D receptor (VDR) signaling pathway (AID 743222; calls by dose curve)
Chain of Vitamin D3 receptor (Homo sapiens) (P11473 whole entry, looked up): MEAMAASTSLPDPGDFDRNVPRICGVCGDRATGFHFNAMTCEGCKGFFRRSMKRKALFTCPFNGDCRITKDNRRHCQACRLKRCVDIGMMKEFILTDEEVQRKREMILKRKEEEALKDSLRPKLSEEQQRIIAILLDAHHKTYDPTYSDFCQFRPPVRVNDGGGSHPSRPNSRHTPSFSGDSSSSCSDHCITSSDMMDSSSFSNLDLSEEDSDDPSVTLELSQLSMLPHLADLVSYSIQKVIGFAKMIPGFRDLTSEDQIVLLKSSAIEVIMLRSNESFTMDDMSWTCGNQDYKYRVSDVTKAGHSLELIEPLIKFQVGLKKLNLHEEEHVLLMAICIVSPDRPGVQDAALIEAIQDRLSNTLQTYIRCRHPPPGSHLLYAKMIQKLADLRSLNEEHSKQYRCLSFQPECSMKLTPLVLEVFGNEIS
Outline: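 VDR-bla cells were plated 4 h at 37C/5% CO2, then exposed to compounds in DMSO for 16 h. After LiveBLAzer B/G FRET substrate addition and 2 h at room temperature, beta-lactamase reporter fluorescence was read.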

[20] = target: Vitamin D3 receptor (Homo sapiens) (UniProt P11473); test: qHTS assay to identify small molecule antagonists of the vitamin D receptor (VDR) signaling pathway (AID 743223; active means well fitted inhibition curve with a large enough effect in the signal ratio in the repeat runs, not every such curve was filed as active; the % refers to the signal ratio)
Outline: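 VDR-bla cells were treated with compound plus 3 nM final 1alpha,25-dihydroxyvitamin D3 for 16 h at 37C. Beta-lactamase reporter read by B/G FRET substrate fluorescence after 2 h at room temperature. qHTS format.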
On the % scale 0 is the no-effect control and ±100 the full control effect.

COC=O
inactive: activity change, negative = cytotoxicity [1] 0.892% [at 8.47 µM] | activation [2] -0.706% [at 8.47 µM] | viability change, negative = cytotoxic [3] 14.9% [at 8.47 µM] | activation [4] 1.2% [at 7.08 µM] | ratio activity, negative = inhibition [5] 0.629% [at 5.95 µM] | activity change, negative = cytotoxicity [6] -0.602% [at 5.95 µM] | activation [7] -6.55% [at 8.36 µM] | viability change, negative = cytotoxic [8] -4.87% [at 8.36 µM] | activity change, negative = cytotoxicity [9] -11.9% [at 5.95 µM] | activity change, negative = cytotoxicity [10] -28.1% [at 5.95 µM] | activation [11] -8.76% [at 5.95 µM] | activity change, negative = cytotoxicity [12] 10.8% [at 5.95 µM]

CC(CN=Cc1ccccc1O)N=Cc1ccccc1O (centres undefined)
active: Potency [2] 27.3 µM
inactive: Potency [1] | Potency [3] | Potency [4] | Potency [5] | Potency [6] | Potency [8] | outcome [9] | outcome [13] | Potency [10] | Potency [11] | Potency [14] | outcome [15] | Potency [16] | Potency [12]

CC1=C(C)C(=O)C(CCCCC#CCCCC#CCO)=C(C)C1=O
active: Potency [2] 11.9 µM | Potency [5] 29.8 µM | Potency [7] 23.7 µM
inactive: Potency [1] | Potency [3] | Potency [4] | Potency [6] | Potency [8] | Potency [14] | outcome [17] | Potency [12]

O=P(c1ccccc1)(c1ccccc1)c1ccccc1
inactive: Potency [1] | Potency [2] | Potency [3] | Potency [4] | Potency [5] | Potency [6] | Potency [8] | outcome [9] | outcome [13] | Potency [10] | Potency [11] | Potency [14] | outcome [15] | outcome [17] | outcome [18] | Potency [12] | outcome [19] | outcome [20]

C=C(C)C(=O)OCCCCCCCCCCOC(=O)C(=C)C
inactive: Potency [1] | Potency [2] | Potency [3] | Potency [4] | Potency [5] | Potency [6] | Potency [7] | Potency [8] | outcome [9] | Potency [10] | Potency [11] | Potency [14] | outcome [15] | outcome [17] | outcome [18] | Potency [12] | outcome [19] | outcome [20]
